Inconclusive results are not listed. Values without a mark were called inactive. The source made the active and inactive calls. Calls come from the whole dose curve; as a rule, active = well fitted cell-killing curve with a large enough effect in the repeat runs; inconclusive = weak or mixed curves, or effect the other way; inactive = no such curve, though single readings can be large or run the other way.
% is set by controls: 0 for no effect and ±100 for the full control effect; potency is the fitted concentration of half-maximal effect.

The nature of the experiment: qHTS assay to identify small molecule agonists of the estrogen receptor alpha (ER-alpha) signaling pathway in the presence of an antagonist - cell viability counter screen (AID 1259386). Note: nearly all actives have a fitted effect of over 30% in size. The note with it: VM7Luc4E2 viability, CellTiter-Fluor fluorescence, 22 h; series mostly up to 92.4 µM; activity change, negative = cytotoxicity: at the top concentration. The text has this: National Center for Advancing Translational Sciences [NCATS]
NIH Chemical Genomics Center [NCGC]
U.S. Environmental Protection Agency [EPA]
National Institutes of Environmental Health Sciences [NIEHS]
National Toxicology Program [NTP]
U.S. Food and Drug Administration [FDA]
Estrogen receptor (ER), a member of nuclear hormone receptor plays an important role in development, metabolic homeostasis and reproduction. Two subtypes of ER, ER-alpha and ER-beta, have similar expression patterns with some uniqueness in both types. Endocrine disrupting chemicals (EDCs) and their interactions with steroid hormone receptors like ER causes disruption of normal endocrine function. Therefore, it is important to understand the effect of environmental chemicals in ER signaling pathway. For identifying ER agonists, VM7Luc4E2 cell line has been used in the current assay.
VM7Luc4E2 cell line (provided by Denison MS, University of California) endogenously expresses full-length ER-alpha and is stably transfected with a plasmid containing four estrogen responsive elements (ERE) upstream of a luciferase reporter gene. This current screening for measuring luciferase reporter gene activity using VM7Luc4E2 cells against Tox21 10K library collection is a confirmation study on agonist mode screening in presence of ER-antagonist (ICI-182,780) at 10.0nM final concentration. The cytotoxicity of the compounds was tested in parallel by measuring the cell viability using CellTiter-Fluor assay system (Promega, Madison, WI) in the same wells.
Tox21 Assay Protocol Summary:
VM7Luc4E2 cells were cultured in phenol red free assay medium containing 10% charcoal stripped FBS for 5 days prior to the assay. The cells were dispensed at 4,000 cells in 4uL of assay medium per well into white wall/solid-bottom 1536-well plates (Corning Life Sciences, Corning, NY) using a Multidrop Combi (Thermo Fisher Scientific Inc., Waltham, MA) dispenser. After the assay plates were incubated at 37C and 5% CO2 for 24hr, 1uL of 10.0nM (final concentration) ICI-182,780 or assay buffer was added using two separate tips of Flying Reagent Dispenser (FRD, Aurora Discovery, San Diego, CA). Then 23nL of compounds dissolved in DMSO at 15 concentrations and positive controls or DMSO only was transferred to the assay plates by a Pintool station (Wako, San Diego, CA). The assay plates were incubated at 37C and 5% CO2 for 22hr. After 21hr incubation at 37C, 1uL/well CellTiter-Fluor reagent (Promega Corporation, Madison, WI) was added to each well using FRD and after 1hr incubation at 37C and 5% CO2, the fluorescence signal was measured on ViewLux plate reader (PerkinElmer, Shelton, CT).
A general note: qHTS replaces the single test concentration by a dilution series.
Take `O=S(=O)(O)c1cccc2ccccc12`: the “activity change, negative = cytotoxicity” value was 3.41%.
`CC1OC1C1CCC2(C)OC2C1` (stereo not given): the “activity change, negative = cytotoxicity” value is 0.32%.
On to `CCOC(=O)c1cnc2c(cnn2CC)c1NN=C(C)C`, for which the “activity change, negative = cytotoxicity” value was -0.111% [at 42.5 µM].
On the same count and under the same terms, as for `C=COC(=O)C(C)(CC)CCC(C)C` (stereo not given), the figure is 1.42%; as for `O=C1NC(=O)C2CC=CCC12` (stereo not given), 0.161%.
As for `CN(C)C(=O)Oc1ccc[n+](C)c1`, the “activity change, negative = cytotoxicity” value is 0.442% [at 42.5 µM].
On to `O=C1c2ccccc2C(=O)c2cc(O)ccc21`, for which the Potency is 27.3 µM (active).
Regarding `CCCCCCCCCCCCCCCCCCO`, the “activity change, negative = cytotoxicity” value is 6.02% [at 42.5 µM].
The same measure, in the same setting: as for `CN1CC(=O)N/C1=N/C(=O)Nc1cccc(Cl)c1`, the figure is 0.373% [at 42.5 µM].
Same read-out and setting: the result for `Cc1ccc(-c2ccccc2C#N)cc1` reads 2.88% [at 42.5 µM]; that for `C[N+]12CCC(CC1)C(OC(=O)C(O)(c1ccccc1)c1ccccc1)C2` (stereo not given), 1.02% [at 42.5 µM]; that for `CC1=C(C/C=C(\C)CCC[C@H](C)CCC[C@H](C)CCCC(C)C)C(=O)c2ccccc2C1=O`, 2.54% [at 42.5 µM].
In the case of `O=C(CO)[C@@H](O)[C@H](O)[C@@H](O)CO`, the “activity change, negative = cytotoxicity” value was 4.27% [at 42.5 µM].
As for `CC(C)C(=O)OC(=O)C(C)C`, the “activity change, negative = cytotoxicity” value is -0.276%.
The same measure, in the same setting: the result for `O=C(c1ccccc1O)c1ccccc1O` reads -8.02%.
As for `C[C@H]1C[C@H]2[C@@H]3CCC4=CC(=O)C=C[C@]4(C)[C@H]3C(=O)C[C@]2(C)[C@@]1(O)C(=O)CO`, the “activity change, negative = cytotoxicity” value is 3.83% [at 42.5 µM].
Take `CCC(C(=O)NC(=O)NC(C)=O)c1ccccc1` (stereo not given): the “activity change, negative = cytotoxicity” value was -0.604% [at 42.5 µM].
As for `CCCCN(CCC(=O)OCC)C(C)=O`, the “activity change, negative = cytotoxicity” value is 1.89%.
`CCN(C=O)CC`: the “activity change, negative = cytotoxicity” value is -0.539%.
On to `Nc1ccn([C@@H]2O[C@H](CO)[C@@H](O)[C@@H]2O)c(=O)n1`, for which the “activity change, negative = cytotoxicity” value was -0.243%.
For `CC1(C)[C@@H]2CC[C@@]1(C)[C@H](O)C2`, the “activity change, negative = cytotoxicity” value was 2.55%.
Regarding `C[C@@H]1C[C@H]2[C@@H]3C[C@H](F)C4=CC(=O)C(Cl)=C[C@]4(C)[C@@]3(F)[C@@H](O)C[C@]2(C)[C@@]1(O)C(=O)CO`, the “activity change, negative = cytotoxicity” value was 3.18% [at 42.5 µM].
As for `COc1ccccc1OCC1CNC(=O)O1` (stereo not given), the “activity change, negative = cytotoxicity” value is 4.35% [at 42.5 µM].
In the case of `CCCCCCCCN1CCCC1=O`, the “activity change, negative = cytotoxicity” value is 1.69%.
On the same count and under the same terms, the result for `CC(C)(C)OC(=O)c1cccc(N)c1` reads 0.0635%; that for `CN1CCN(c2cc3c(nn2)Oc2ccccc2N3C)CC1`, -4.4% [at 19 µM]; that for `C1CCC2(CCCCO2)OC1`, 0.326%.
The same measure, in the same setting: the result for `Cc1onc(-c2c(Cl)cccc2Cl)c1C(=O)Cl` reads -0.254% [at 42.5 µM]; that for `O=C(O)CNC(=O)c1ccccc1`, 0.127% [at 42.5 µM]; that for `COC(=O)Nc1ccc(Cl)c(Cl)c1`, -5.28%.
Consider `Clc1cc(Cl)c(Cl)nc1Cl`, for which the “activity change, negative = cytotoxicity” value was 2.45%.
Same read-out and setting: as for `COc1ccnc(CS(=O)c2nc3cc(OC(F)F)ccc3[nH]2)c1OC` (stereo not given), the figure is -6.27%.
Take `COc1cc2c(cc1OC)-c1cc3ccc(OC)c(OC)c3c[n+]1CC2`: the Potency was 61.7 µM (active).
Turning to `CC(=O)C1CCCCC1=O` (stereo not given), the “activity change, negative = cytotoxicity” value is 0.915%.
On to `CCOC(=O)C(=O)CCCCCCl`, for which the “activity change, negative = cytotoxicity” value is 4.47% [at 42.5 µM].
`CC(CC=O)CC(C)(C)C` (stereo not given): the “activity change, negative = cytotoxicity” value is 1.27%.
As to `O=C(c1ccccc1)C1(O)CCCCC1`, the “activity change, negative = cytotoxicity” value was 0.534%.
Regarding `CC(C)C[C@@H](N)C(=O)O`, the activity change, negative = cytotoxicity is 2.39% [at 19 µM].
Turning to `CCCC[N+](C)(CCCC)CCCC`, the “activity change, negative = cytotoxicity” value was -2.74%.
`CCCCOC(=O)CCC(C)=O`: the “activity change, negative = cytotoxicity” value was -3.1%.

(Values after PubChem BioAssay (Tox21).)
